Experimental data as given in PubChem BioAssay AID1778 (Sanford-Burnham Center for Chemical Genomics, 2009).
The whole screen tested about 290,000 compounds, of which about 260 (0.09%) were called active. The list comes from a sample in which actives are over-represented; it also holds similar structures and randomly drawn compounds. Entries with a potency or affinity are not part of this list. Unmarked numbers belong to inactive results. Cut-off read from the data, not from the text of the source: active = inhibition above about 50%; inactive = the rest.

The molecules below were run against Kappa-type opioid receptor (Homo sapiens) (UniProt P41145) (assay: KOR antagonists, beta-arrestin recruitment, cell-based, luminescence, uHTS (AID 1778)). Settings: antagonist mode, stronger effect = higher value; at 10 µM unless noted.
Sequence of Kappa-type opioid receptor (Homo sapiens) (P41145 whole entry, looked up): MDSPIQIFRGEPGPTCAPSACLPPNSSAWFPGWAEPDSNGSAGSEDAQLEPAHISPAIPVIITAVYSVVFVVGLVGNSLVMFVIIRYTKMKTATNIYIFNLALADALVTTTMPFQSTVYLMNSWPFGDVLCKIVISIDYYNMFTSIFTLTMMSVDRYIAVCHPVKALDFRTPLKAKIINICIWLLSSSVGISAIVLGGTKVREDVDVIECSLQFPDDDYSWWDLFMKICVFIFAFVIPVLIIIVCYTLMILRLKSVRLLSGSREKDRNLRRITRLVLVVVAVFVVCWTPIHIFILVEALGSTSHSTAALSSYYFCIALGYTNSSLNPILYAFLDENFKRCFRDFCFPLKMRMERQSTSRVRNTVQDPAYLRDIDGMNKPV

In order of rising inhibition:
1. COc1ccc(NC(=S)NC(NC(=O)c2cccc3ccccc23)C(Cl)(Cl)Cl)c([N+](=O)[O-])c1 (centres undefined)  -86.5%
2. Cc1[nH]c2ccccc2c1/C=N/n1cnnc1  -34.7%
3. CCOc1cccc(C(=O)N(Cc2cccc(F)c2)C2CCS(=O)(=O)C2)c1 (centres undefined)  -33.2%
4. COc1cc(/C=C2\SC(=N)N(c3ccc(F)cc3)C2=O)ccc1O  -30.7%
5. O=C(O)c1cc(Nc2cc(Cl)c3nonc3c2[N+](=O)[O-])ccc1O  -28%
6. Oc1c(C=Nc2cccnc2)sc2ccccc12  -24.2%
7. Cc1cn(-c2cc(C(=O)Nc3ccc(C)c(NC(=O)N4CCNC4=O)c3)cc(C(F)(F)F)c2)cn1  -20%
8. COCCSc1nnc(NC(=O)CSc2ccccc2)s1  -18.1%
9. O=C1CN(C(=O)COC(=O)CCNS(=O)(=O)c2ccc(Cl)cc2)c2ccccc2N1  -18.1%
10. Cc1ccc(Cc2cnc(NC(=O)c3cccs3)s2)cc1  -17.2%
11. CC1(C)CC(=O)c2cc(OCC(=O)NCCN3CCOCC3)ccc2O1  -16.7%
12. O=C1OC(c2cccs2)=N/C1=C\c1ccc(-c2cccc(Cl)c2)o1  -15.5%
13. CCOc1ccc(CCNS(=O)(=O)c2cnc[nH]2)cc1OCC  -14.7%
14. CCN(CC)c1cc(NCCO)c([N+](=O)[O-])c2nonc12  -13.9%
15. O=C(N/N=C/c1ccoc1)c1cc(Br)ccc1O  -13.2%
16. CCc1ccc(-n2c(=O)c3c(C)c(C(=O)N(C)C)sc3n(CC(=O)NCc3ccco3)c2=O)cc1  -11.4%
17. Cc1cccc(Cc2cnc(NC(=O)c3ccc(C)o3)s2)c1  -9.9%
18. COc1ccc(/C=C2\SC(=N)N(c3ccc(F)cc3)C2=O)cc1OC  -9.7%
19. CN(C(=O)c1ccc(S(=O)(=O)c2cccc(Cl)c2)c([N+](=O)[O-])c1)C1CCCCC1  -8.7%
20. CN(C)c1cc(Nc2cccc(O)c2)c([N+](=O)[O-])c2nonc12  -7.7%
21. Cc1cccc(Cc2cnc(N3C(=N)SC(c4ccccc4)C3=O)s2)c1 (centres undefined)  -7.2%
22. CCc1nnc(NC(=O)CSc2nnc(CNc3cccc(Cl)c3)n2CC)s1  -7.1%
23. COc1ccc(C)cc1NC(=O)C(Sc1nnc(Nc2cc(C)ccc2OC)s1)c1ccccc1 (centres undefined)  -5.6%
24. CCOc1cc(/C=C2\SC(=N)N(c3nccs3)C2=O)ccc1OCCN1CCOCC1  -3.5%
25. O=C1/C(=C/c2ccco2)SC(=S)N1c1cccnc1  -2.4%
26. Oc1c(/C=N/c2ccccn2)sc2ccccc12  -1.9%
27. COc1ccc(CNC2CCCc3ccccc32)cc1OC (centres undefined)  -0.9%
28. Cc1cn(-c2cc(C(=O)Nc3ccc(C)c(NC(=O)C(=O)c4c[nH]c5ccccc45)c3)cc(C(F)(F)F)c2)cn1  0.6%
29. Cc1cc(C(C)(C)C)oc1C(=O)N(CC(=O)NC1CCCC1)Cc1ccccc1Cl  0.8%
30. Cc1csc(NC(=O)CCCc2cccs2)n1  1.1%
31. O=C(O)c1cccc(Nc2cc(Cl)c3nonc3c2[N+](=O)[O-])c1  4.3%
32. CCC(=O)Nc1ccc(C(=O)n2ccc(C)n2)cc1  5.2%
33. COc1ccccc1NC(=O)c1ccc(CSc2ncccn2)cc1  7.4%
34. COc1ccc(OC)c(NC(=O)c2cc3sccc3n2C)c1  9.4%
35. O=C(NNC1=Nc2ccccc2SC1)c1ccccc1F  10.4%
36. Cc1cccc(N(C(=O)c2snc(C(N)=O)c2N)C(C(=O)NC2CCCC2)c2ccncc2)c1 (centres undefined)  12.2%
37. CCN1CCN(C(=S)c2ccc(Cl)cc2)CC1  12.5%
38. CCNc1cc(Nc2c(C)n(C)n(-c3ccccc3)c2=O)c([N+](=O)[O-])c2nonc12  13.1%
39. COc1ccc(OC)c(N2C(N)=C(C#N)C(c3ccc(OC)c(O)c3)C3=C2CC(C)(C)CC3=O)c1 (centres undefined)  16.3%
40. O=C(NCCc1ccccn1)c1ccc(OC(F)F)cc1  19.2%
41. N=C1SCC(=O)N1c1nc(-c2ccccc2)cs1  23.4%
42. Cc1c(Nc2cc(N3CCOCC3)c3nonc3c2[N+](=O)[O-])c(=O)n(-c2ccccc2)n1C  25.4%
43. Cc1ccc(NC(=O)CCCCCN2C(=O)[C@@H]3Cc4ccccc4CN3C2=O)c(C)c1  26.6%
44. Cc1ccc(-c2csc(N3C(=N)SCC3=O)n2)cc1  26.9%
45. O=C(O)c1ccc(Nc2cc(Cl)c3nonc3c2[N+](=O)[O-])cc1  27.4%
46. N=C1/C(=C\c2ccc(-c3cccc(Cl)c3)o2)C(=O)N=C2SC=C(c3ccccc3)N12  29.8%
47. O=C(NNC1=Nc2ccccc2SC1)c1ccc(F)cc1  30.4%
48. CCOC(=O)C(=O)N1CCC(Cc2ccccc2)CC1  31.7%
49. O=C(O)c1ccccc1Nc1cc(Cl)c2nonc2c1[N+](=O)[O-]  34.1%
50. O=[N+]([O-])c1c(Nc2ccccc2O)ccc2nonc12  35.9%
51. COc1ccc(NC(=S)NC(NC(=O)c2ccc(Cl)cc2Cl)C(Cl)(Cl)Cl)c([N+](=O)[O-])c1 (centres undefined)  36.4%
52. Cc1ccc(Cc2cnc(N3C(=N)SC(c4ccccc4)C3=O)s2)cc1 (centres undefined)  37.3%
53. CN(C)c1cc(Nc2ccc(O)cc2)c([N+](=O)[O-])c2nonc12  40.9%
54. CC(/C=N\N1CCN(c2ccc(Cl)cc2)CC1)=C\c1ccccc1  53.7%

Work on `N=C1S/C(=C\c2ccco2)C(=O)N1c1ccc2c(c1)OCO2` yielded an inhibition of -11.9% [at 20 µM].

For `N=C1S/C(=C\c2ccco2)C(=O)N1c1nccs1`, the inhibition was 71% (active).
`O=[N+]([O-])c1c(Nc2ccc(O)cc2)cc(Cl)c2nonc12` was tested, and the inhibition was 104% (active).
In the case of `O=[N+]([O-])c1c(Nc2cccc(O)c2)cc(Cl)c2nonc12`, the inhibition is reported as 114% [at 20 µM] (active).
`Cc1ccc(Cc2cnc(N3C(=N)SC(C)C3=O)s2)cc1` (centres undefined) was tested, and the inhibition was 88.5% (active).
